Source: PubChem BioAssay (NCI)
About 79,000 compounds went through this panel and 15% of them were active in at least one assay; those are over-represented in the sample as a whole. Active and inactive are the calls of the source. Cut-off read from the data, not from the text of the source: active = growth inhibition above about 70%; inactive = the rest.

What was measured:
[1] = NCI Yeast Anticancer Drug Screen. Data for the rad14 strain (AID 159);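 note: 0% = growth of vehicle-treated control cultures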; conditions: S. cerevisiae rad14 strain growth inhibition, stronger effect = higher value
Outline: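 Readout: yeast growth inhibition, referenced to vehicle-only cultures. Strain bears a defined alteration in DNA damage repair.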

[2] = NCI Yeast Anticancer Drug Screen. Data for the sgs1 mgt1 strain (AID 161);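 note: 0% = growth of cultures given vehicle only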; conditions: S. cerevisiae sgs1 mgt1 strain, stronger effect = higher value
Outline: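 Test agents were incubated with a DNA-repair-mutant yeast strain. Growth was then read and compared against vehicle-treated controls.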

[3] = NCI Yeast Anticancer Drug Screen. Data for the CLN2oe strain (AID 163);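 note: 0% = growth of vehicle-only control cultures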; conditions: S. cerevisiae CLN2oe strain, stronger effect = higher value
Outline: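 Read-out: yeast growth inhibition, expressed relative to vehicle-only controls. The strain bears an engineered cell-cycle alteration.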

[4] = NCI Yeast Anticancer Drug Screen. Data for the cln2 rad14 strain (AID 165);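 note: 0% = growth equal to vehicle treated cultures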; conditions: S. cerevisiae cln2 rad14 strain, stronger effect = higher value
Outline: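 cln2 rad14 yeast strain; compound exposure; growth inhibition read vs vehicle controls.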

[5] = NCI Yeast Anticancer Drug Screen. Data for the bub3 strain (AID 167); conditions: S. cerevisiae bub3 mutant strain, stronger effect = higher value
Outline: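 Part of a panel of yeast mutants defective in DNA damage repair or cell cycle regulation. Each strain is grown with compound, and inhibition is calculated relative to solvent-treated cultures.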

[6] = NCI Yeast Anticancer Drug Screen. Data for the mlh1 strain (AID 171);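 note: 0% = growth of vehicle-treated control cultures of the same strain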; conditions: S. cerevisiae mlh1 strain growth inhibition, stronger effect = higher value
Outline: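 Read-out: growth inhibition versus vehicle controls. Strain: engineered yeast with a defined DNA repair or cell cycle defect, compound-treated.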

[7] = NCI Yeast Anticancer Drug Screen. Data for the sgs1 strain (AID 173);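 note: 0% = growth of vehicle-only control cultures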; conditions: S. cerevisiae sgs1 mutant, stronger effect = higher value
Outline: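 Read-out: yeast growth inhibition relative to vehicle controls, following compound exposure of a strain with a defined DNA repair/cell cycle alteration.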

[8] = NCI Yeast Anticancer Drug Screen. Data for the mlh1 rad18 strain (AID 175); conditions: S. cerevisiae mlh1 rad18 strain growth inhibition, stronger effect = higher value
Outline: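 Yeast w/ defined DNA-repair lesions; compound exposure; growth vs vehicle controls → % inhibition.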

[9] = NCI Yeast Anticancer Drug Screen. Data for the rad18 strain (AID 177); conditions: S. cerevisiae rad18 mutant growth inhibition, stronger effect = higher value
Outline: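 Readout: growth inhibition vs vehicle controls. Cells: genetically altered yeast strain, DNA repair defect.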

[10] = NCI Yeast Anticancer Drug Screen. Data for the wt1 strain (AID 149);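 note: 0% = growth of vehicle-treated wt1 cultures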; conditions: S. cerevisiae wt1 strain (SPY 50644) growth inhibition, stronger effect = higher value
Outline: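 The wt1 strain was treated with compounds, and growth was compared with vehicle-treated cultures to give inhibition.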

[11] = NCI Yeast Anticancer Drug Screen. Data for the rad50EPP+ strain (AID 151);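 note: 0% = growth of vehicle-treated control cultures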; conditions: S. cerevisiae rad50 mutant strain, stronger effect = higher value
Outline: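 Growth inhibition read against vehicle controls in rad50EPP+ yeast, a strain altered in DNA damage repair, after compound exposure.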

[12] = NCI Yeast Anticancer Drug Screen. Data for the rad50 strain (AID 155);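 note: 0% = growth of vehicle-only cultures of the same strain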; conditions: S. cerevisiae rad50 strain growth inhibition, stronger effect = higher value
Outline: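 Cells are treated with compound, grown, and their growth is then scored against vehicle-only cultures of the same repair-deficient yeast strain.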

[13] = NCI Yeast Anticancer Drug Screen. Data for the mec2-1 strain (AID 157); conditions: S. cerevisiae mec2-1 strain, stronger effect = higher value
Outline: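 Yeast mec2-1 mutant treated with compound. Readout: growth inhibition vs vehicle controls.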

[14] = NCI Yeast Anticancer Drug Screen. Data for the wt2 strain (AID 169);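 note: 0% = growth of vehicle-treated yeast cultures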; conditions: S. cerevisiae wt2 strain growth inhibition, stronger effect = higher value
Outline: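 Read-out: growth inhibition versus vehicle-treated control cultures after compound exposure of the yeast strain.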

[15] = at 5.0 µM (retest, dose inferred, filed as 0.5)
[16] = at 50.0 µM (retest, dose inferred, filed as 5.0)

Measured: growth inhibition

O=Cn1c2ccccc2c2ccccc21
inactive: [1]; at 100.0 µM 25% | [2]; [15] -16% | [2]; [16] 46% | [2]; at 50.0 µM 33.5% | [3]; at 1.2 µM -12% | [3]; at 3.7 µM -15% | [3]; at 11.0 µM 1% | [3]; at 33.0 µM -21% | [3]; at 100.0 µM 39% | [4]; [15] 59% | [4]; at 50.0 µM 20.6% | [5]; at 1.2 µM -26% | [5]; at 3.7 µM -8% | [5]; [15] 42% | [5]; at 11.0 µM 13% | [5]; at 33.0 µM -21% | [5]; [16] 66% | [5]; at 50.0 µM 60.9% | [5]; at 100.0 µM 60% | [6]; at 1.2 µM -18% | [6]; at 3.7 µM -17% | [6]; at 11.0 µM 4% | [6]; at 33.0 µM -2% | [6]; at 100.0 µM 65% | [7]; at 1.2 µM -32% | [7]; at 3.7 µM -37% | [7]; at 11.0 µM -8% | [7]; at 33.0 µM -15% | [7]; at 100.0 µM 57% | [8]; [15] 54% | [9]; at 1.2 µM -41% | [9]; at 3.7 µM -32% | [9]; at 11.0 µM -26% | [9]; at 33.0 µM -21% | [9]; at 100.0 µM 65%
active: [4]; [16] 74% | [8]; [16] 97% | [8]; at 50.0 µM 70.8%

CCCCCC/C(C)=N/Nc1ccc([N+](=O)[O-])cc1[N+](=O)[O-]
inactive: [10]; at 1.2 µM 8% | [10]; at 3.7 µM 1% | [10]; at 11.0 µM 4% | [10]; at 33.0 µM -7% | [10]; at 100.0 µM -13% | [11]; at 1.2 µM -7% | [11]; at 3.7 µM -21% | [11]; at 11.0 µM 14% | [11]; at 33.0 µM 22% | [11]; at 100.0 µM 23% | [12]; at 1.2 µM -18% | [12]; at 3.7 µM -18% | [12]; [15] -3% | [12]; at 11.0 µM -18% | [12]; at 33.0 µM -32% | [12]; [16] 21% | [12]; at 50.0 µM -0.35% | [12]; at 100.0 µM 14% | [13]; at 1.2 µM -3% | [13]; at 3.7 µM -4% | [13]; [15] 1% | [13]; at 11.0 µM -3% | [13]; at 33.0 µM -9% | [13]; [16] 43% | [13]; at 50.0 µM -9.7% | [13]; at 100.0 µM -8% | [1]; at 1.2 µM -1% | [1]; at 3.7 µM -2% | [1]; at 11.0 µM 17% | [1]; at 33.0 µM 23% | [1]; at 100.0 µM 2% | [2]; [15] 3% | [2]; [16] 15% | [2]; at 50.0 µM -5.7% | [3]; at 1.2 µM -11% | [3]; at 3.7 µM -10% | [3]; at 11.0 µM -14% | [3]; at 33.0 µM -18% | [3]; at 100.0 µM -19% | [4]; [15] -4% | [4]; at 50.0 µM 30.9% | [5]; at 1.2 µM -8% | [5]; at 3.7 µM -4% | [5]; [15] 7% | [5]; at 11.0 µM -8% | [5]; at 33.0 µM -13% | [5]; at 50.0 µM 20.1% | [5]; at 100.0 µM -12% | [14]; at 1.2 µM -13% | [14]; at 3.7 µM -4% | [14]; at 11.0 µM 5% | [14]; at 33.0 µM 8% | [14]; at 100.0 µM 29% | [6]; at 1.2 µM -13% | [6]; at 3.7 µM -8% | [6]; at 11.0 µM -8% | [6]; at 33.0 µM -11% | [6]; at 100.0 µM -18% | [7]; at 1.2 µM -14% | [7]; at 3.7 µM -8% | [7]; at 11.0 µM 8% | [7]; at 33.0 µM 3% | [7]; at 100.0 µM 29% | [8]; [15] -6% | [8]; [16] 58% | [8]; at 50.0 µM -0.8% | [9]; at 1.2 µM -8% | [9]; at 3.7 µM -9% | [9]; at 11.0 µM -8% | [9]; at 33.0 µM -1% | [9]; at 100.0 µM -36%
active: [4]; [16] 77% | [5]; [16] 91%

CCC1SC(=S)N(c2ccc(Cl)cc2)C1=O (centres undefined)
active: [10]; at 100.0 µM 78% | [11]; at 33.0 µM 96% | [11]; at 100.0 µM 98% | [12]; at 33.0 µM 84% | [12]; at 100.0 µM 96% | [1]; at 100.0 µM 75% | [3]; at 100.0 µM 75% | [5]; at 100.0 µM 97% | [14]; at 100.0 µM 92% | [6]; at 100.0 µM 97% | [7]; at 33.0 µM 75% | [7]; at 100.0 µM 98% | [8]; [16] 71% | [9]; at 100.0 µM 87%
inactive: [10]; at 1.2 µM -2% | [10]; at 3.7 µM -2% | [10]; at 11.0 µM 10% | [10]; at 33.0 µM 23% | [11]; at 1.2 µM -5% | [11]; at 3.7 µM 21% | [11]; at 11.0 µM 42% | [12]; at 1.2 µM -17% | [12]; at 3.7 µM -19% | [12]; [15] 8% | [12]; at 11.0 µM 6% | [12]; [16] 35% | [12]; at 50.0 µM 45% | [13]; at 1.2 µM -3% | [13]; at 3.7 µM -5% | [13]; [15] 1% | [13]; at 11.0 µM -6% | [13]; at 33.0 µM -9% | [13]; [16] 43% | [13]; at 50.0 µM 26.7% | [13]; at 100.0 µM 16% | [1]; at 1.2 µM 4% | [1]; at 3.7 µM 1% | [1]; at 11.0 µM 12% | [1]; at 33.0 µM 26% | [2]; [15] 4% | [2]; [16] 68% | [2]; at 50.0 µM 66% | [3]; at 1.2 µM -9% | [3]; at 3.7 µM -10% | [3]; at 11.0 µM -16% | [3]; at 33.0 µM -20% | [4]; [15] -3% | [4]; [16] -4% | [4]; at 50.0 µM -11.6% | [5]; at 1.2 µM -11% | [5]; at 3.7 µM -10% | [5]; [15] -6% | [5]; at 11.0 µM -13% | [5]; at 33.0 µM 22% | [5]; [16] 44% | [5]; at 50.0 µM 6.05% | [14]; at 1.2 µM -5% | [14]; at 3.7 µM 1% | [14]; at 11.0 µM 20% | [14]; at 33.0 µM 65% | [6]; at 1.2 µM -14% | [6]; at 3.7 µM -10% | [6]; at 11.0 µM -10% | [6]; at 33.0 µM 48% | [7]; at 1.2 µM -8% | [7]; at 3.7 µM -8% | [7]; at 11.0 µM 22% | [8]; [15] 0% | [8]; at 50.0 µM 65% | [9]; at 1.2 µM -8% | [9]; at 3.7 µM -10% | [9]; at 11.0 µM -3% | [9]; at 33.0 µM 48%
